From PubChem BioAssay
CHO-K1 Ca PAM = nonselective activator or artifact in parental CHO-K1 calcium assay; ATP EC20, Fluo-8 calcium fluorescence; 0% at ATP EC20, 100% at ATP max; AID 602247; activation, % at 3 µM; 0.02% of 360,000 active;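 active = activation above the run cutoff, the mean activation of all test compounds plus 3 SD, cut at about 40% in these data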;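 note: peak over basal fluorescence ratio in a 140 s read after ATP addition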
CHO-K1 Ca antag = counter-screen for M1 antagonists: effect in parental CHO-K1 cells. ATP-induced calcium, Fluo-8 fluorescence. inhibition, % at 3 µM. 0.6% of 360,000 active. AID 602250;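 active = inhibition above a per-plate cutoff, the plate's mean sample inhibition plus 3 SD, cut at about 24% in these data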;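 note: 0% = DMSO plus EC80 ATP and 100% = DMSO alone without ATP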
M1 antag = antagonists of human M1 muscarinic receptor. 1.3% of 360,000 active. AID 588852. inhibition, % at 3 µM. CHO-K1 hM1, Fluo-8 calcium fluorescence, ACh EC80 antagonist. P11229;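 active = percent inhibition above its own plate's cutoff, namely the mean of that plate's compound wells plus 3 SD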;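 note: peak over basal fluorescence ratio during 140 s after agonist addition; 0% = ACh EC80 plus DMSO and 100% = DMSO alone without agonist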
Target sequence (P11229 whole entry, looked up): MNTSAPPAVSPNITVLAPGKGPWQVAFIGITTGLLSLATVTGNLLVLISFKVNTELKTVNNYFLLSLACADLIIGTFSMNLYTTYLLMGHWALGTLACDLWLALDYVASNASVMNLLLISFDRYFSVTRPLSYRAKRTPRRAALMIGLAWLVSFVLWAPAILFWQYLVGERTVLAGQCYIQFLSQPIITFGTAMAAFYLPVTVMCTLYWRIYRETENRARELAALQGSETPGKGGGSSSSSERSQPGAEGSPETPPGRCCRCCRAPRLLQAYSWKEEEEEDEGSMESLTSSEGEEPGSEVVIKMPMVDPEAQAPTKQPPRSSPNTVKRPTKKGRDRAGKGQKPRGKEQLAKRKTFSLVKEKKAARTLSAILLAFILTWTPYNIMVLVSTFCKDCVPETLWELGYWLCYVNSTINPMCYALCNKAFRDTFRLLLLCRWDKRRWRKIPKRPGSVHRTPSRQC
CHO-K1 Ca ag = M1 agonist counterscreen hit in parental CHO-K1 cells | AID 602248 | activation, % at 3 µM | 0.48% of 360,000 active | Fluo-8 calcium fluorescence; scaled to maximal ATP response, vehicle zero; in the data active = activation above about 15%;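 note: untransfected CHO-K1 host cells lacking M1 receptor as counterscreen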
M1 PAM = positive allosteric modulators of human M1 muscarinic receptor; P11229; CHO-K1 hM1, Fluo-8 calcium fluorescence, ACh EC20; 0% = ACh EC20, 100% = maximal ACh; activation, % at 3 µM; 0.088% of 360,000 active; AID 588819; in the data active = activation above about 19%, passing the limit was not always enough
M1 ag = agonists of human M1 muscarinic receptor; P11229; CHO-K1 hM1, Fluo-8 calcium fluorescence, agonist mode; 0% DMSO, 100% acetylcholine EC100; activation, % at 3 µM; 0.33% of 360,000 active;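 active = activation above the run's mean compound activation plus 3 SD, cut at about 16% in these data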;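 note: peak over basal fluorescence ratio within a 140 s kinetic read after compound addition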
The depositor's hits bear a star. Only some compounds are listed: those with a hit (about 2.3% of all), similar ones and a draw of the others.

SMILES	CHO-K1 Ca PAM	CHO-K1 Ca antag	M1 antag	CHO-K1 Ca ag	M1 PAM	M1 ag
OC1(c2ccc(OC(F)F)cc2)CSC(=Nc2cccnc2)N1C1CC1 (centres undefined)	3	12	21*	8	-16	1
C[C@@H](CN1CCC[C@H]1CN1C(N)=NC[C@@H]1Cc1ccccc1)N1C[C@@H](Cc2ccccc2)N(CCc2ccc(Cl)c(Cl)c2)C1=N	6	5	68*	-1	-29	-8
CCN(CC)C(=O)CCNS(=O)(=O)c1ccc(C)cc1	-3	28*	-5	0	14	0
CCOC(=O)C1(Cc2ccccc2)C(=O)N(CCCN(C)C)c2ccccc21 (centres undefined)	3	1	28	0	-15	-9
CCOc1ccc(-n2nnc3c(=O)n(CC(=O)N4CCCc5ccccc54)cnc32)cc1	13	4	74*	-1	-32	-10
O=C(CSc1nc(=O)n(CCCN2CCOCC2)c2c1CCCC2)Nc1cccc(F)c1	-15	5	30*	3	-14	-8
O=C(Nc1ccc(Cl)c(Cl)c1)Nc1ccc(Br)cc1F	1	28*	28	11	-19	0
Cc1ccc(C(=O)CCC(=O)N2CCN(C/C=C/c3ccccc3)CC2)cc1	14	0	-3	2	-9	24*
NC(c1csc(Nc2ccc(C(=O)NCCO)cc2)n1)C1CCCCC1 (centres undefined)	9	-10	-14	0	10	0
CCc1ccc(CN2CCC(Oc3ccc(C(=O)N4CCCC4)cc3)CC2)cc1	-20	5	82*	1	-24	-6
CCCCC(=O)OCC(=O)N1N=C(c2c[nH]c3ccccc23)C(O)C1c1ccc(OC)cc1 (centres undefined)	-3	-8	2	1	0	-3
Cc1ccc(-c2csc(N/N=C/c3ccco3)n2)cc1	21	-11	-1	0	0	-4
COc1ccccc1NC(=O)CN(c1ccccc1C)S(C)(=O)=O	23	-10	-19	1	13	-3
CCOC(=O)C1CCCN(c2cc(=O)n(Cc3ccc(F)cc3)c(=O)[nH]2)C1 (centres undefined)	2	-1	1	0	-9	22*
CC(Oc1ccccc1)C(=O)Nc1ccc(S(=O)(=O)N2CCCC2)cc1 (centres undefined)	-11	0	-7	3	-4	-10
COc1cc2c(cc1OC)CN(CCC(C)c1ccc(Cl)cc1)CC2 (centres undefined)	10	-10	43*	1	-20	0
CCOc1ccc(/C=N/Nc2ccc(C(F)(F)F)cc2[N+](=O)[O-])cc1O	-11	10	1	18*	-1	-6
Nc1ncnc2c1ncn2[C@@H]1O[C@H](C(=O)N2CCN(c3ccc(Cl)cn3)CC2)[C@@H](O)[C@H]1O	6	4	-30	0	11	-1
Cc1ccccc1CN1CCN(CC(=O)NCCCN2CCN(c3ccc(F)cc3)CC2)C1=O	-6	29*	0	1	-2	0
CCOc1cc(C(=O)N2CCCC2)cc(OCC)c1OCC	-7	26*	-19	0	-1	-1
CC[N+](CC)(CC)CCOc1ccc(/C=C/c2ccccc2)cc1	-2	3	95*	0	-27	-7
Cc1cc(C)c(OCC(=O)OCC(=O)NNC(=O)c2ccccc2F)c(C)c1	3	-2	-1	0	7	-4
COc1ccc(CNS(=O)(=O)CCNC(=O)c2ccc3c(c2)OCO3)cc1	-19	24*	1	-1	1	-2
Cc1cc([N+](=O)[O-])ccc1NC(=O)c1ccco1	9	4	-14	0	10	-5
Cc1cccc(OCCC(=O)OCC(=O)N2c3ccccc3NC(=O)C2(C)C)c1	12	-7	-1	13	-10	1
SMILES	CHO-K1 Ca PAM	CHO-K1 Ca antag	M1 antag	CHO-K1 Ca ag	M1 PAM	M1 ag
CCOC(=O)c1c(NC(=O)C2CCCO2)sc(C)c1C (centres undefined)	3	-6	47*	-1	-19	-5
NC(=O)c1ccc(NC(=O)COC(=O)c2ccccc2SCC(=O)N2CCCC2)cc1	7	-12	-33	1	27*	5
CC1CCN(CCNC(=O)C2CCCN(S(=O)(=O)c3cccc4nsnc34)C2)CC1 (centres undefined)	-28	34*	-9	-1	7	-6
CCOc1ccc(CCNC(=O)CN(C)S(=O)(=O)c2cccs2)cc1OCC	7	-2	-1	0	3	-5
Cc1ccccc1Oc1ccc2c(c1)[C@@H]1C[C@H](N(C)C(=O)NC3CCCCC3)[C@H]([C@H](C)O)C(=O)N1CC2	15	-10	-11	0	5	-5
CN1CCN(C(=O)CN(C2CCCCC2)S(=O)(=O)c2ccc(Br)cc2)CC1	18	-9	2	5	-2	18*
CN1CCN(CCc2nc3cc(NC(=O)c4ccco4)ccc3n2C)CC1	15	-16	-11	0	11	-3
COC(=O)Nc1ccc(S(=O)(=O)N2CCCC(C(=O)N3CCOCC3)C2)cc1 (centres undefined)	13	-11	-11	1	7	-2
CN1CCN(CC#CCC(O)(c2ccccc2)C2CCCC2)CC1 (centres undefined)	-6	17	34*	0	-17	-6
COc1ccc(Cl)cc1S(=O)(=O)n1nnc2ccccc21	1	28*	9	0	2	-2
COc1ccc(-c2oc(NC(=O)CCl)c(C#N)c2-c2ccc(OC)cc2)cc1	0	-13	46*	0	12	7
CC1(C(=O)Nc2cccc3c2CCCC3)CCN1C(=O)CCC1CCCC1 (centres undefined)	10	-15	-8	0	-1	-6
S=C(Nc1ccc(Cl)cc1)NC1CCCCC1	-6	10	1	10	-5	0
Cc1cc(C)c(NC(=O)CN2C(=O)NC3(CCCCC3)C2=O)c(C)c1	27	-19	-9	2	8	-3
COC(=O)c1ccc(Cn2nnc3c(=O)[nH]c(C4CCCN(S(=O)(=O)c5cccc(Cl)c5)C4)nc32)cc1 (centres undefined)	-21	-6	-7	0	6	-2
O=S1(=O)CCOC[C@H](c2ccccc2)N1Cc1ccccc1F	6	-17	-7	0	9	-8
CCc1nc(N2CCN(C(=S)NCCCOC)CC2)c2c3c(sc2n1)CCCC3	11	-7	-6	2	-6	-7
COc1cccc(N2CCN(CC(=O)NC(=O)NC3CCCCC3)CC2)c1	-18	-1	-6	1	2	-2
CC1=C(C)/C(=N\OS(=O)(=O)c2ccc(C)cc2)C=CC1=O	-10	34*	31*	7	-10	2
